Laboratory results reported in PubChem BioAssay AID1159580 (chemical genetic matrix, 2015).
Screen size: about 5,500 compounds; about 2,000 (36%) were called active. Not shown: some 18% with an inconclusive outcome. Cut-off read from the data, not from the text of the source: active = normalized growth mostly below about 0.91 (no sharp cut-off); inconclusive = no clear call, values can overlap the other calls; inactive = mostly above about 0.92. This is one part of the list.

Test: chemical genetic growth profiling, strain panel (AID 1159580);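 note: tested at 20 µM; growth read once vehicle control cultures reached saturation at 30 °C; 1 = growth at the plate median or of vehicle wells; lower values mean less growth of the strain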
Conditions: growth OD
[1] = S. cerevisiae deletion strains, locus YAL013W, strain DEP1, hits give low values
[2] = S. cerevisiae deletion strains, locus YBR229C, strain ROT2, hits give low values
[3] = S. cerevisiae deletion strains, locus YDL101C, strain DUN1, hits give low values
[4] = S. cerevisiae deletion strains, locus YDR150W, strain NUM1, hits give low values
[5] = S. cerevisiae deletion strains, locus YEL061C, strain CIN8, hits give low values
[6] = S. cerevisiae deletion strains, locus YGR078C, strain PAC10, hits give low values
[7] = S. cerevisiae deletion strains, locus YHR030C, strain SLT2, hits give low values
[8] = S. cerevisiae deletion strains, locus YHR087W, strain rtc3, hits give low values
[9] = S. cerevisiae deletion strains, locus YJR043C, strain POL32, hits give low values
[10] = S. cerevisiae deletion strains, locus YJR075W, strain HOC1, hits give low values
[11] = S. cerevisiae deletion strains, locus YLR039C, strain RIC1, hits give low values
[12] = S. cerevisiae deletion strains, locus YLR058C, strain SHM2 (second series), hits give low values
[13] = S. cerevisiae deletion strains, locus YLR085C, strain ARP6, hits give low values
[14] = S. cerevisiae deletion strains, locus YLR262C, strain YPT6, hits give low values
[15] = S. cerevisiae deletion strains, locus YML094W, strain GIM5, hits give low values
[16] = S. cerevisiae deletion strains, locus YMR219W, strain ESC1, hits give low values
[17] = S. cerevisiae deletion strains, locus YMR263W, strain SAP30, hits give low values
[18] = S. cerevisiae deletion strains, locus YNL153C, strain GIM3, hits give low values
[19] = S. cerevisiae deletion strains, locus YNL298W, strain CLA4 (second series), hits give low values
[20] = S. cerevisiae deletion strains, locus YNL322C, strain KRE1, hits give low values
[21] = S. cerevisiae deletion strains, locus YNR030W, strain Alg12, hits give low values
[22] = S. cerevisiae deletion strains, locus YOL006C, strain TOP1, hits give low values
[23] = S. cerevisiae deletion strains, locus YPL055C, strain LGE1, hits give low values
[24] = S. cerevisiae deletion strains, locus YPL241C, strain CIN2, hits give low values
[25] = S. cerevisiae deletion strains, locus YPR135W, strain CTF4, hits give low values
[26] = S. cerevisiae strains, strain wild type, hits give low values

Measured: normalized growth

N/C(=N/OC(=O)C(Cl)Cl)c1cccc(Cl)c1Cl
inactive: [1] 1.02 | [2] 0.978 | [3] 0.943 | [4] 1 | [5] 0.997 | [6] 0.973 | [7] 0.94 | [8] 0.971 | [9] 0.979 | [10] 0.925 | S. cerevisiae deletion strains, locus YKL190W, strain CNB1, hits give low values 0.982 | [11] 0.936 | [12] 0.968 | [13] 1.04 | [14] 0.921 | [15] 1.03 | [16] 0.984 | [17] 0.992 | [18] 1.01 | [19] 0.965 | [20] 0.98 | [21] 1 | [22] 0.939 | [23] 1.03 | [24] 0.907 | [25] 1.22 | [26] 0.972

N/C(=N/OC(=O)c1ccccc1Cl)c1cccc(CS(=O)(=O)c2ccc(Cl)cc2)c1
active: S. cerevisiae deletion strains, locus YPL256C, strain CLN2, hits give low values 1.2 [resistant]
inactive: S. cerevisiae deletion strains, locus YAR019C, strain CDC15, hits give low values 0.993 | S. cerevisiae deletion strains, locus YBL105C, strain PKC1, hits give low values 0.975 | S. cerevisiae deletion strains, locus YBR135W, strain CKS1, hits give low values 0.981 | S. cerevisiae deletion strains, locus YBR136W, strain MEC1, hits give low values 0.986 | S. cerevisiae deletion strains, locus YBR160W, strain CDC28, hits give low values 0.981 | S. cerevisiae deletion strains, locus YDL017W, strain CDC7, hits give low values 0.984 | S. cerevisiae deletion strains, locus YDL028C, strain MPS1, hits give low values 0.991 | [3] 0.982 | S. cerevisiae deletion strains, locus YDL108W, strain KIN28, hits give low values 0.986 | S. cerevisiae deletion strains, locus YDL132W, strain cdc53, hits give low values 0.984 | S. cerevisiae deletion strains, locus YDL214C, strain PRR2, hits give low values 1.04 | S. cerevisiae deletion strains, locus YDR052C, strain DBF4, hits give low values 0.981 | S. cerevisiae deletion strains, locus YDR054C, strain cdc34, hits give low values 0.984 | S. cerevisiae deletion strains, locus YDR226W, strain ADK1, hits give low values 0.981 | S. cerevisiae deletion strains, locus YDR477W, strain SNF1, hits give low values 0.997 | S. cerevisiae deletion strains, locus YER123W, strain YCK3, hits give low values 0.995 | S. cerevisiae deletion strains, locus YER133W, strain GLC7, hits give low values 1 | S. cerevisiae deletion strains, locus YFL009W, strain cdc4, hits give low values 0.98 | S. cerevisiae deletion strains, locus YFL029C, strain CAK1, hits give low values 0.985 | S. cerevisiae deletion strains, locus YFR003C, strain YPI1, hits give low values 0.977 | S. cerevisiae deletion strains, locus YFR019W, strain FAB1, hits give low values 1.01 | S. cerevisiae deletion strains, locus YFR028C, strain CDC14, hits give low values 0.99 | S. cerevisiae deletion strains, locus YGR040W, strain KSS1, hits give low values 1 | S. cerevisiae deletion strains, locus YGR052W, strain FMP48, hits give low values 1.02 | S. cerevisiae deletion strains, locus YGR092W, strain DBF2, hits give low values 0.974 | [7] 1.12 | S. cerevisiae deletion strains, locus YHR079C, strain IRE1, hits give low values 1.09 | S. cerevisiae deletion strains, locus YHR082C, strain KSP1, hits give low values 1.13 | S. cerevisiae deletion strains, locus YHR205W, strain SCH9, hits give low values 0.984 | S. cerevisiae deletion strains, locus YIL147C, strain SLN1, hits give low values 0.988 | S. cerevisiae deletion strains, locus YJL095W, strain BCK1, hits give low values 0.973 | S. cerevisiae deletion strains, locus YJL128C, strain PBS2, hits give low values 0.985 | S. cerevisiae deletion strains, locus YJL157C, strain FAR1, hits give low values 1.01 | S. cerevisiae deletion strains, locus YJR016C, strain ILV3, hits give low values 0.999 | S. cerevisiae deletion strains, locus YJR066W, strain TOR1 (second series), hits give low values 0.982 | S. cerevisiae deletion strains, locus YJR066W, strain TOR1, hits give low values 1.07 | S. cerevisiae deletion strains, locus YKL048C, strain ELM1, hits give low values 0.996 | S. cerevisiae deletion strains, locus YKL067W, strain YNK1, hits give low values 1.01 | S. cerevisiae deletion strains, locus YKL101W, strain HSL1, hits give low values 1.01 | S. cerevisiae deletion strains, locus YKL193C, strain SDS22, hits give low values 0.983 | S. cerevisiae deletion strains, locus YKL203C, strain TOR2, hits give low values 1.07 | S. cerevisiae deletion strains, locus YLR113W, strain HOG1, hits give low values 0.996 | S. cerevisiae deletion strains, locus YLR133W, strain CKI1, hits give low values 1.02 | S. cerevisiae deletion strains, locus YLR403W, strain SFP1, hits give low values 0.987 | S. cerevisiae deletion strains, locus YML070W, strain DAK1, hits give low values 1.02 | S. cerevisiae deletion strains, locus YMR001C, strain CDC5, hits give low values 0.986 | S. cerevisiae deletion strains, locus YMR205C, strain PFK2 (second series), hits give low values 1 | S. cerevisiae deletion strains, locus YMR277W, strain FCP1, hits give low values 0.99 | S. cerevisiae deletion strains, locus YNL006W, strain LST8, hits give low values 0.994 | S. cerevisiae deletion strains, locus YNL020C, strain ARK1, hits give low values 1.02 | S. cerevisiae deletion strains, locus YNL161W, strain CBK1, hits give low values 0.988 | S. cerevisiae deletion strains, locus YNL183C, strain NPR1, hits give low values 1.04 | S. cerevisiae deletion strains, locus YNL207W, strain RIO2, hits give low values 0.98 | S. cerevisiae deletion strains, locus YNL222W, strain SSU72, hits give low values 0.981 | S. cerevisiae deletion strains, locus YNL307C, strain MCK1 (second series), hits give low values 0.968 | S. cerevisiae deletion strains, locus YOL078W, strain AVO1, hits give low values 0.986 | S. cerevisiae deletion strains, locus YOL136C, strain PFK27, hits give low values 1.03 | S. cerevisiae deletion strains, locus YOR061W, strain CKA2, hits give low values 1.01 | S. cerevisiae deletion strains, locus YOR119C, strain RIO1, hits give low values 1.08 | S. cerevisiae deletion strains, locus YOR231W, strain MKK1, hits give low values 1.01 | S. cerevisiae deletion strains, locus YOR329C, strain SCD5, hits give low values 0.994 | S. cerevisiae deletion strains, locus YPL031C, strain PHO85, hits give low values 1.01 | S. cerevisiae deletion strains, locus YPL153C, strain RAD53, hits give low values 0.994 | S. cerevisiae deletion strains, locus YPL204W, strain HRR25, hits give low values 1 | S. cerevisiae deletion strains, locus YPL209C, strain IPL1, hits give low values 0.981 | S. cerevisiae deletion strains, locus YPR025C, strain CCL1, hits give low values 0.988 | S. cerevisiae deletion strains, locus YPR106W, strain ISR1, hits give low values 1 | S. cerevisiae deletion strains, locus YPR111W, strain DBF20, hits give low values 0.988 | S. cerevisiae deletion strains, strain NNK1, hits give low values 0.99 | S. cerevisiae deletion strains, strain TSCII, hits give low values 0.988

NC(=S)c1ccc2nonc2c1
inactive: [1] 0.999 | [2] 1 | [3] 0.984 | S. cerevisiae deletion strains, locus YDL134C, strain PPH21, hits give low values 0.986 | [4] 0.927 | [5] 1 | [6] 1 | S. cerevisiae deletion strains, locus YGR229C, strain SMI1, hits give low values 0.994 | [7] 0.991 | [8] 0.996 | [9] 1.02 | [10] 1.01 | [11] 1.04 | [12] 1 | [13] 0.945 | [14] 1.02 | [15] 0.982 | [16] 0.992 | [17] 1.03 | S. cerevisiae deletion strains, locus YMR307W, strain GAS1, hits give low values 1.03 | [18] 1.01 | [19] 1.02 | [20] 0.996 | [21] 0.988 | [22] 0.976 | [23] 1.09 | [24] 0.963 | [25] 1.13 | [26] 0.994
